This is an account of results in PubChem BioAssay (NCI).

SMILES strings stand for the structures. Several values for one entry are separate records, joined by “and”; a condition that tells them apart may be missing. Identical values can stand only once. About 79,000 compounds went through this panel and 15% of them were active in at least one assay; those are over-represented in the sample as a whole. Unmarked numbers belong to inactive results. Activity calls are given as the source filed them. No stated cut-off is given here; in the data, active means growth inhibition above about 70%; inactive means the rest.

Test [1] is described as follows: NCI Yeast Anticancer Drug Screen. Data for the rad50 strain (AID 155).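 Further: 0% = growth of vehicle-only cultures of the same strain.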 The conditions noted are these: S. cerevisiae rad50 strain growth inhibition, active compounds read high; at 50.0 µM unless noted. The method, boiled down:
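Growth of the mutant yeast was measured after compound exposure and referenced to vehicle-treated cultures.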

Test [2] in a line: NCI Yeast Anticancer Drug Screen. Data for the mec2-1 strain (AID 157). The settings on record: S. cerevisiae mec2-1 strain, active compounds read high; at 50.0 µM unless noted. In outline:
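Test agents were screened against the mec2-1 yeast strain, with defined DNA repair or cell cycle alteration. Growth was scored as inhibition against vehicle-only controls.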

Test [3] can be described thus: NCI Yeast Anticancer Drug Screen. Data for the sgs1 mgt1 strain (AID 161).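 Further: 0% = growth of cultures given vehicle only.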 The conditions noted are these: S. cerevisiae sgs1 mgt1 strain, active compounds read high; at 50.0 µM unless noted. In outline:
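Test agents were incubated with a DNA-repair-mutant yeast strain. Growth was then read and compared against vehicle-treated controls.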

The nature of test [4]: NCI Yeast Anticancer Drug Screen. Data for the cln2 rad14 strain (AID 165).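 Further: 0% = growth equal to vehicle treated cultures.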 The conditions noted are these: S. cerevisiae cln2 rad14 strain, active compounds read high; at 50.0 µM unless noted. In outline:
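Growth of compound-exposed yeast (cln2 rad14 genotype) measured and expressed as inhibition relative to vehicle.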

Test [5] is described as follows: NCI Yeast Anticancer Drug Screen. Data for the bub3 strain (AID 167). The settings on record: S. cerevisiae bub3 mutant strain, active compounds read high; at 50.0 µM unless noted. In outline: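 Whole-cell yeast assay. The mutant strain was incubated with compounds, and growth inhibition was determined by comparison with vehicle-treated cells.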
A short description of test [6]: NCI Yeast Anticancer Drug Screen. Data for the mlh1 rad18 strain (AID 175). The settings on record: S. cerevisiae mlh1 rad18 strain growth inhibition, active compounds read high; at 50.0 µM unless noted. The method, boiled down: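 In this whole-cell yeast screen, a strain with altered DNA damage repair is challenged with compound, and its growth is measured against matched vehicle-treated controls.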

Take `CN(C)CCN1CC2Cc3ccccc3C1c1ccccc12` (stereo not given): the growth inhibition is 24.1% in test [1]; -6.5% in test [2]; -3.5% in test [3]; 28.9% in test [4]; 43.4% in test [5]; 9.1% in test [6].

In the case of `CC(C)c1ccc(C2NC(c3ccccc3)c3c(ccc4ccccc34)O2)cc1` (stereo not given), the growth inhibition in test [1] was 36.9%; in test [2], -4.85%; in test [3], 6.1%; in test [4], 0.5%; in test [5], -1.6%; in test [6] it was -1.65%.

For the molecule `O=C(NCc1ccc(Cl)cc1)NC1CCCCC1`, the growth inhibition in test [1] is 5.75%; in test [2], 36.9%; in test [3] it was 35.5%; in test [4], 2.7%; in test [5] it was 20.9%; in test [6], 46%.

For the molecule `CCCCCCCCN1C(=O)CCC1=O`, the growth inhibition was -1.45% in test [1]; -19.4% in test [2]; -6.3% in test [3]; 0.5% in test [4]; -14.9% in test [5]; -0.5% in test [6].

With `CC(C)NS(=O)(=O)OCC(O)(CC(Cl)(Cl)Cl)c1ccccc1` (stereo not given), the growth inhibition was 23.8% in test [1]; 4.2% in test [2]; 16.9% in test [3]; 21.9% in test [4]; 11.7% in test [5]; 38.7% in test [6].

In the case of `Nc1ccc(S(=O)(=O)CCS(=O)(=O)c2ccc(N)cc2)cc1`, the growth inhibition in test [1] is 5.65%; in test [2], -4.5%; in test [3], 0.55%; in test [4], -25.1%; in test [5] it was 4.45%; in test [6], 0.8%.

For `O=C(O)CNC(=S)SCC(=O)O`, the growth inhibition in test [1] is -2.4%; in test [2], -6.55%; in test [3] it was -23.1%; in test [4], -32.4%; in test [5] it was 5.2%; in test [6], -19.6%.

Turning to `O=C(NCCCl)NC1CCCCCC1`, the growth inhibition in test [1] is -10.8%; in test [2], -3.6%; in test [3], -16%; in test [4], -9.35%; in test [5], -3.05%; in test [6] it was 2.05%.

For the molecule `COc1cc(C(=O)N(C)C)cc(OC)c1OC`, the growth inhibition in test [1] was -1.25%; in test [2] it was 2.65%; in test [3], -6.6%; in test [4] it was 2.25%; in test [5], -4%; in test [6], 5.5%.

Regarding `CC(C)=CCCC(C)CCO` (stereo not given), the growth inhibition in test [1] was -5.1%; in test [2], -4.75%; in test [3], -15.4%; in test [4], 16.4%; in test [5] it was -16.6%; in test [6] it was 3.25%.

For the molecule `CC1C(c2ccccc2)OCCN1CN1C(=O)c2ccccc2C1=O` (stereo not given), the growth inhibition is 10.8% in test [1]; 17.4% in test [2]; 12.4% in test [3]; 21.8% in test [4]; 17.1% in test [5]; -3.6% in test [6].

As to `CCCCCC(=O)OCCSCCOC(=O)CCCCC`, the growth inhibition is 4.55% in test [1]; 1.3% in test [2]; -5.85% in test [3]; -39.1% in test [4]; 10.8% in test [5]; 0.2% in test [6].

On to `CC(C)C(C=O)C(O)(C(F)(F)F)C(F)(F)F` (stereo not given), for which the growth inhibition in test [1] was 2.3%; in test [2], -2.8%; in test [3], -30.6%; in test [4], 13.3%; in test [5], 22.3%; in test [6], 0.5%.

For the molecule `CCCCC(C#N)C(=O)NC(N)=O` (stereo not given), the growth inhibition was -7% in test [1]; 3.2% in test [2]; -8.05% in test [3]; 0.4% in test [4]; 4.85% in test [5]; -7.25% in test [6].

For the molecule `CC(=O)N1C=CC(=Cc2ccccc2)C=C1`, the growth inhibition in test [1] is -0.15%; in test [2] it was 5.55%; in test [3] it was -30.6%; in test [4], -1.25%; in test [5], 12.8%; in test [6] it was 3.95%.

Take `CN(CCOC(=O)Nc1ccccc1)N=O`: the growth inhibition was 9.35% in test [1]; -9.35% in test [2]; 0.75% in test [3]; -15.4% in test [4]; 7.7% in test [5]; -3% in test [6].

For `O=C(O)C(Cc1cccs1)C(=O)O`, the growth inhibition in test [1] was -12.8%; in test [2] it was 0.6%; in test [3] it was -15.2%; in test [4], 41.5%; in test [5] it was -18.6%; in test [6], -4.25%.

As to `Clc1ccccc1Br`, the growth inhibition in test [1] was 2.85%; in test [2], -11.2%; in test [3] it was 4.65%; in test [4] it was 0.55%; in test [5], 2.25%; in test [6], -8.3%.

With `CC1(C)COC2(CCCCC2)OC1`, the growth inhibition was 12.8% in test [1]; 4.4% in test [2]; -10.6% in test [3]; -30.1% in test [4]; -1.7% in test [5]; 8.95% in test [6].

With `Cc1nc2c(cnn2C)c(=O)n1C(C)C`, the growth inhibition in test [1] is 3.3%; in test [2], -0.3%; in test [3], 3.8%; in test [4], -6.5%; in test [5], -11.3%; in test [6], 3.4%.

As to `N#Cc1ccc(/C=C(/C(=O)c2ccccc2)c2ccccc2)cc1`, the growth inhibition in test [1] is 7.35%; in test [2], -31.9%; in test [3], 0.2%; in test [4] it was 6.85%; in test [5], -23.8%; in test [6] it was -3.35%.

On to `O=C1/C(=C/c2cccc([N+](=O)[O-])c2)Cc2ccccc21`, for which the growth inhibition in test [1] is 12.7%; in test [2], -5.9%; in test [3] it was 5.65%; in test [4], 14.1%; in test [5] it was 17.6%; in test [6] it was 5.05%.

For `CC(C)OC(=S)SC1CCCCC1=O` (stereo not given), the growth inhibition in test [1] is -0.45%; in test [2], -8.1%; in test [3] it was -4.35%; in test [4] it was -66.2%; in test [5], -6.2%; in test [6], -8.25%.

In the case of `CN1NC(c2ccccc2)=C(C#N)C(=O)CC1c1ccccc1` (stereo not given), the growth inhibition in test [1] was 6.8%; in test [2] it was -2.5%; in test [3], 13.1%; in test [4], -1.4%; in test [5], 8.95%; in test [6] it was 10.2%.

On to `CC(=O)Nc1ccc(NC(=O)NCCCCCCNC(=O)Nc2ccc(NC(C)=O)cc2)cc1`, for which the growth inhibition in test [1] was -1.5%; in test [2], 2.7%; in test [3], -21.6%; in test [4] it was -20.6%; in test [5], -1.7%; in test [6] it was 5.5%.

Turning to `Cc1ccc(NC(=O)ON(C)C)cc1`, the growth inhibition in test [1] was -1.65%; in test [2], 11.7%; in test [3], 8.25%; in test [4], -81.5%; in test [5], -18.9%; in test [6] it was -24.2%.

`Cc1cc(-c2cc(C)c(O)c(C)c2)cc(C)c1O`: the growth inhibition is 17.1% and -1.5% in test [1]; 16.6% and 0.8% in test [2]; 39.1% and -7.05% in test [3]; 14.9% and -4.3% in test [4]; 4.7% and -35.7% in test [5]; 23.2% and 3.3% in test [6].

Consider `CCCC(=O)N(CCC(C)C)c1ccccc1`, for which the growth inhibition was -12.6% in test [1]; 6.3% in test [2]; 2.45% in test [3]; 9.9% in test [4]; -9.25% in test [5]; -7.8% in test [6].

On to `Cc1ccc(NC(=O)N(C)C)c(C)c1`, for which the growth inhibition was -36.7% in test [1]; -37% in test [2]; -4.9% in test [3]; 12% in test [4]; 16.4% in test [5]; -9.75% in test [6].

Take `[N-]=[N+]=CC(=O)CCC(=O)N(c1ccccc1)c1ccccc1`: the growth inhibition is -30% in test [1]; -20.8% in test [2]; -52.5% in test [3]; -28.5% in test [4]; 2.2% in test [5]; -30.6% in test [6].

Take `O=C(Nc1ccc2c(c1)Cc1ccccc1-2)c1cccc2ccccc12`: the growth inhibition in test [1] is -4.05%; in test [2], -20.8%; in test [3] it was 0.4%; in test [4], -47%; in test [5], 12.2%; in test [6], -5.2%.

With `CN(C(=O)c1cccc([N+](=O)[O-])c1)C1CCCCC1`, the growth inhibition in test [1] is 2.6%; in test [2], 34.5%; in test [3], 32.6%; in test [4], -4.7%; in test [5] it was 22.4%; in test [6] it was 14.2%.

As for `NC(Cc1c[nH]c2ccccc12)C(=O)O` (stereo not given), the growth inhibition in test [1] was 4.2% and -1.1%; in test [2] it was -7.9% and -8.7%; in test [3], -13.2% and 6.55%; in test [4], 3% and -1.25%; in test [5] it was -28.4% and -2.7%; in test [6] it was 2.65% and -16.2%.

For the molecule `CSc1ccc(Nc2cc(=O)[nH]c(=O)[nH]2)cc1`, the growth inhibition in test [1] was 14.6%; in test [2] it was 8.75%; in test [3], 18.1%; in test [4], 2.3%; in test [5], 3.7%; in test [6], -10.9%.

On to `CC(O)CCC(=O)c1nc2ccccc2s1` (stereo not given), for which the growth inhibition was -14.4% in test [1]; 19.2% in test [2]; 5.95% in test [3]; -6.3% in test [4]; 4.95% in test [5]; 3.5% in test [6].

For `O=[N+]([O-])c1ccccc1S(=O)(=O)c1cccc2c1NCCC2`, the growth inhibition in test [1] is 33.8%; in test [2], 12.3%; in test [3], 33.5%; in test [4], 31.4%; in test [5] it was 48%; in test [6] it was 46.9%.

`CCO[C@@H]1OC(=O)[C@H]2C(c3ccccc3)=NO[C@@H]12`: the growth inhibition in test [1] is -13.2%; in test [2], -22.4%; in test [3], -9.7%; in test [4], 7.55%; in test [5], 13.7%; in test [6] it was -4.15%.

Turning to `CC(C)(C)C1CCC2(CC1)CCN(CCCN1CCOCC1)CC2`, the growth inhibition was 99% (active) in test [1]; 98.4% (active) in test [2]; 98.5% (active) in test [3]; 97.3% (active) in test [4]; 98.3% (active) in test [5]; 97.8% (active) in test [6].

`NC(=O)CCCCCCCCC(N)=O`: the growth inhibition is 10.7% in test [1]; 4.95% in test [2]; 9.65% in test [3]; -4.75% in test [4]; -1.4% in test [5]; 31.1% in test [6].

`CC(=O)c1ccc([N+](=O)[O-])[nH]1`: the growth inhibition in test [1] was -16.4%; in test [2], 23.1%; in test [3], -32.9%; in test [4] it was -3.8%; in test [5] it was -3.95%; in test [6], -5.1%.
